Hits are enriched below; roughly 7.5% of the tested compounds scored in any of these assays.
SMN2 splice up: qHTS Assay for Enhancers of SMN2 Splice Variant Expression. AID 1458, 2008. HEK293 SMN2-luciferase splicing reporter, luminescence, 30-36 h. Potency, µM (doses to about 46.1 µM), inactives show at the highest dose activity change, positive = activation, usual class: activators. 2.8% of 210,000 active; also: % of control where 0% means no effect; nearly all actives have a fitted effect of over 55% in size
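HEK293 cells carry an SMN2 […]–luciferase reporter in which exon 7 inclusion puts luciferase in frame. Cells were plated 10-12 h before compound addition, then incubated 30-36 h at 37C. ONE-Glo luminescence was read; sodium butyrate at 4.5 mM final served as control.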
ELG1 genotox: qHTS screen for small molecules that induce genotoxicity in human embryonic kidney (HEK293T) cells expressing luciferase-tagged ELG1 | HEK293T ELG1-luciferase reporter, luminescence, 16 h | 1.3% of 330,000 active | Potency, µM (highest dose often 46 µM), for the others: at the top dose activity change, positive = activation, most hits filed as activators | AID 504466, 2011; also: % of control where 0% means no effect; nearly all actives have a fitted effect of over 60% in size
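Luminescence read-out: rising ELG1-luciferase signal, reflecting elevated ELG1 protein under genetic stress, flags genotoxic compounds. Cells were treated for 16 hr at 37 °C before ONE-Glo detection.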
NPC1 prom act: qHTS Assay for NPC1 Promoter Activators; Huh7 NPC1 promoter luciferase reporter, 24 h; Potency, µM (doses to about 9.22 µM), inactives show top-dose activation, usual class: activators; 2.4% of 320,000 active; also: % of control where 0% means no effect; nearly all actives have a fitted effect of over 60% in size
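Luminescence read-out of NPC1 promoter-driven luciferase in stably transfected Huh7 cells; compounds delivered in DMSO and left 24 h at 37C, 5% CO2, qHTS titration format.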
Rab9 promoter act: qHTS Assay for Rab9 Promoter Activators. Potency, µM (doses to about 9.22 µM), for inactives: at the top dose activation, negative = inhibition, hits mostly activators. Huh7 Rab9 promoter-luciferase reporter, luminescence, 24 h. 2.8% of 320,000 active; also: % of control where 0% means no effect; nearly all actives have a fitted effect of over 60% in size
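Luminescence from Amplite-detected luciferase (10 minutes, ambient) reports Rab9 promoter activation. Before that, stable Rab9-luciferase Huh7 cells (1500/well, reduced-serum OP-MEM I plus 10% FBS) were exposed to compound for 24 hours at 37C.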
KinaseGlo FLuc: Counterscreen for Luciferase (Kinase-Glo TM) Inhibition; Kinase-Glo luciferase, ATP luminescence, 8 min; Potency, µM (titrated, usually from 38.3 µM), for the others: at the highest dose activity change, negative = inhibition, hits mostly inhibitors; 0.28% of 200,000 active; AID 1379, 2008; also: % is scaled to controls: 0 for no effect and ±100 for the full control effect; nearly all actives have a fitted effect of over 60% in size
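Compound is pinned into ATP-containing buffer (10 uM ATP, imidazole pH 7.2, 7 mM MgCl2). Kinase-Glo luciferase reagent is then added. Light output is recorded following an 8-min room-temperature incubation.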
FLuc counter: qHTS profiling assay for firefly luciferase inhibitor/activator using purifed enzyme and Km concentrations of substrates (counterscreen for miR-21 project). 6.9% of 360,000 active. Luciferin 4-monooxygenase (Photinus pyralis), P08659. purified FLuc, Km substrates, luminescence inhibition. AID 588342, 2011. Potency, µM (top dose mostly 57.5 µM), inactives show at the top dose activity change, negative = inhibition, usual class: inhibitors;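 also: plate controls were vehicle for no effect and reference inhibitor for full effect; nearly all actives have a fitted effect of over 55% in size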
Target sequence (P08659 whole entry, looked up): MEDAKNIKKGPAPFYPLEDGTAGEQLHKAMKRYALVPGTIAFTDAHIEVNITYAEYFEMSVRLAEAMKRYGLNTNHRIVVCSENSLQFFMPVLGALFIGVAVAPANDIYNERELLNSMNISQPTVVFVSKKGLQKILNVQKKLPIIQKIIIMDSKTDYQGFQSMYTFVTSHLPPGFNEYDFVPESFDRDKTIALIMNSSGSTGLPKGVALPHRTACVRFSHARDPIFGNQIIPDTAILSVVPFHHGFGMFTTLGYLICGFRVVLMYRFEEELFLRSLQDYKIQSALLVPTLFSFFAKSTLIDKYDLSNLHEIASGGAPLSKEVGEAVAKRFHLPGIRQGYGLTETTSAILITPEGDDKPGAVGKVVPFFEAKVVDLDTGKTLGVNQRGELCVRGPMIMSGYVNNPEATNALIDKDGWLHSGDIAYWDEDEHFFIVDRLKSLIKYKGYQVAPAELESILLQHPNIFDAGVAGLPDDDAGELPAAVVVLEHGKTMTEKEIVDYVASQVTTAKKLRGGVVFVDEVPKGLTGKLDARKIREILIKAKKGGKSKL
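Biochemical qHTS of compounds, final roughly 60 µM downward over six points, against 10 nM purified firefly luciferase using Km concentrations of substrates (10 uM D-luciferin, 10 uM ATP) in Tris acetate pH 7.5 buffer; luminescence output.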
Numbers without * were called inactive; ? = inconclusive; · = no result given; [ ] = another dose, or the depositor's remark. Calls follow the shape of the dose curve; as a rule, active = well fitted curve in the direction sought with a large enough effect; inconclusive = small, poorly fitted or top-dose-only effect, or another doubt; inactive = no such curve, though single readings can be large; an effect the other way counts as inactive or inconclusive. Potency is read from the fitted curve at half-maximal effect.

SMILES | SMN2 splice up | ELG1 genotox | NPC1 prom act | Rab9 promoter act | KinaseGlo FLuc | FLuc counter
O=C(COC(=O)COc1cccc(C(F)(F)F)c1)Nc1ccc(N2CCOCC2)cc1 | · | -3% | -3% | 3% | · | 0%
COC1=CC(=O)[C@@]2([C@@H]1O)[C@@H](Cl)C[C@]13C(OC)=C(OC)C(=O)C[C@]21CCN3C | · | 2% | · | · | · | ·
Cc1nc(-c2ccccn2)nc(N(C)c2ccccc2)c1Cl | · | -9% | -1% | -2% | · | 15µM*
Cn1c(SCC(=O)N2CCc3ccccc32)nc2cccnc21 | -29% | -12% | 1% | -4% | -4% | -12%
O=S(=O)(c1cc(Cl)c(Cl)cc1Cl)N1CCN2CCCC2C1 (configuration not stated) | · | 3% | 1% | -7% | · | -1%
COc1cc(/C=N/NC(=S)NCc2ccco2)cc(OC)c1OC | 35µM* | 32% | -1% | -3% | 1% | 0%
CCOc1cccc(-c2nc3cc(C)ccc3o2)c1 | 13µM* | ? | 13% | ? | -13% | 0.95µM*
Cc1cc(C(=O)Nc2ccc(C(=O)O)cc2)c(C)o1 | · | 1% | 1% | 0% | · | ?
CCOc1ccc(N/C=C/C(=O)c2ccc(OC)c(OC)c2)cc1 | · | 18µM* | 3.2µM* | 4.5µM* | · | 3µM*
C/C(=N\OC(=O)c1ccc(C)cc1)c1c(C)nc2cc(C)ccn12 | -2% | -4% | -3% | -3% | -2% | 0%
O=C(O)c1ccc(N/N=C/c2ccc3c(c2)OCO3)cc1 | · | ? | -38% | -59% | 4µM* | 0.095µM*
Cc1ccc(Cl)c(OCC(=O)Nc2ccc3c(c2)OCCO3)c1 | 18µM* | 14% | 2.8µM* | 1.4µM* | 1% | 1.9µM*
Clc1ccccc1N=C1NN=C(c2cccs2)CS1 | 8.9µM* | ? | 3.2µM* | 2µM* | -14% | 12µM*
COc1ccccc1N=Cc1nc(-c2ccccc2)oc1OC(C)=O | -14% | 4% | -1% | -4% | 6% | -4%
CC(c1ccco1)N(C(=O)c1ccc(Cl)c([N+](=O)[O-])c1)c1ccccn1 (configuration not stated) | · | -12% | -2% | 0% | · | 0%
O=C(CCc1nnc(Cc2c[nH]c3ccccc23)o1)NC1CCCC1 | · | 0% | -8% | -3% | 3% | 4%
CN(C)c1ccc(C(=O)c2ccccc2)cc1 | 29% | 17% | ? | 3.2µM* | -7% | 11µM*
COc1ccc2[nH]c(-c3ccccc3)cc2c1 | · | ? | 1.6µM* | 0.89µM* | · | 6µM*
CCOc1ccc(NC(=O)c2ccc3nc(C(C)C)oc3c2)cc1 | · | · | · | · | · | -17%
CCOC(=O)C1CCN(C(=O)c2cc(COc3ccc(F)cc3F)on2)CC1 | · | 21µM* | 2.8µM* | 2.8µM* | · | 13µM*
CCn1nc(NC(=O)c2ccncc2)c2cc3cc(C)ccc3nc21 | 32µM* | -3% | -1% | 1% | -2% | 17µM*
Nc1ncccc1OCc1ccc(Br)cc1 | ? | 14% | ? | 2.2µM* | 0% | 17µM*
O=C(OCCOc1ccccc1)c1cccc(S(=O)(=O)N2CCOCC2)c1 | · | -1% | -6% | 4% | · | 3%
CCC1CCCCN1C(=O)CSc1nnc(-c2ccco2)o1 (configuration not stated) | ? | ? | ? | 3.2µM* | 6% | 15µM*
O=C(COC(=O)c1ccccc1)NC(=O)NC1CCCC1 | · | 2% | -2% | -3% | · | -5%
SMILES | SMN2 splice up | ELG1 genotox | NPC1 prom act | Rab9 promoter act | KinaseGlo FLuc | FLuc counter
O=C(/C=C/Nc1ccc(F)c(F)c1)c1ccc(Br)cc1 | 13µM* | ? | 2µM* | 2.5µM* | -2% | 1.5µM*
Cc1ccc(C)c(-c2nc3cc(N)ccc3o2)c1 | 11µM* | 10µM* | 20% | ? | -5% | 13µM*
COc1ccc(Nc2nc3ccc(C)cc3nc2-n2nc(C)cc2C)cc1Cl | -7% | · | · | · | · | -1%
COc1cc(S(=O)(=O)N2CCOCC2)cc(C(=O)OCC(=O)NC2CCCCC2)c1OC | · | 2% | -3% | 2% | · | 0%
O=C(Nc1ccc2c(c1)OCCO2)c1ccc(Cl)c(S(=O)(=O)N2CCOCC2)c1 | -38% | -3% | 5% | 8% | -3% | ?
COc1ccc(/C=C(/NC(=O)c2ccco2)C(=O)Nc2ccc(C(=O)O)cc2)cc1 | · | 0% | -2% | 2% | · | -2%
COc1cccc(C(=O)N2CCC(CCC(=O)Nc3cccc(C)c3)CC2)c1 | · | 0% | -2% | 3% | · | 5%
O=C(CSc1nccc(=O)[nH]1)Nc1cccc2ccccc12 | · | 2% | 1% | 8% | · | 4%
Fc1ccccc1SCc1nnc(-c2ccccc2Br)o1 | 2.8µM* | 2.9µM* | 0.71µM* | 0.35µM* | -8% | 0.95µM*
CCc1ccc(NC(=O)c2noc3c2CCC3)cc1 | 13µM* | 0.82µM* | 1µM* | 0.56µM* | -20% | 0.67µM*
COc1ccc(Nc2nc(C)cc(C)n2)cc1Cl | · | ? | ? | ? | · | 19µM*
O=C(N/N=C/c1cccs1)c1cccc(NC(=O)c2ccccc2Cl)c1 | 1% | 1% | 10% | 8% | -2% | 24µM*
Cc1ccc(-c2cc(N)n[nH]2)cc1 | ? | 0% | 5% | 3% | -5% | ?
CCOc1ccc(N/C(C)=C\C(=O)c2ccc3c(c2)OCCO3)cc1 | · | 12% | 2.5µM* | 1.1µM* | 2% | 3.8µM*
CC(C)(C)n1cnc2cc(NC(=O)c3ccco3)ccc21 | · | ? | 0.28µM* | 0.71µM* | · | 9.5µM*
COc1cccc(CN(C)Cc2c(O)ccc3ccccc23)c1 | · | 0% | 3% | 0% | · | 11µM*
Nc1nc(N)nc(CC(=O)O)n1 | 6%[9.22 µM] | · | · | · | 2%[7.66 µM] | ·
O=C(Nc1ccc(F)cc1)c1cc(-c2ccncc2)nc2c(Cl)cccc12 | · | -20% | -1% | 0% | · | 1%
Nc1c(N(Cc2ccco2)C(=O)COc2ccccc2F)c(=O)[nH]c(=O)n1Cc1ccccc1 | · | 1% | -6% | -4% | · | -2%
Cc1ccc(NC(=O)Nc2ncnc3nc[nH]c23)cc1 | · | ? | 3.5µM* | 2.8µM* | · | 12µM*
